# Experimental data from the supplement of paper PMC8007513.
# Where a name gives a salt, the structure may show the parent alone. ± gives the standard error. Among all 1,300 compounds or so, about 130 (10%) showed an effect of 50% or more. Only a selection was taken, and strong results are over-represented in it overall.
# Test system: Trichoderma virens ATCC 9645
# Test: growth yield (OD600) with compound + IPBC relative to untreated control; higher = less growth inhibition
# Details: compound concentration: 100 uM, IPBC concentration: 200 ng/ml
# Outline: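 For each 96-well plate, 100 μl aliquots were prepared with Trichoderma virens ATCC 9645 spores suspended at 15,000 spores ml^−1 in potato dextrose broth. The spores had been harvested from potato dextrose agar plates after 7 days. Library compounds were present at 100 μM final, some wells also receiving a biocide at 200 ng ml^−1, and plates were grown at 30 °C with OD600 read on a BioTek EL800 at 40 h and 72 h. Reported growth, relative to the control lacking both agents, is the mean of duplicate screens.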
smiles,measurement,setting,value
Nc1nc(=O)n([C@@H]2CS[C@H](CO)O2)cc1F [(-)-Emtricitabine] + CCCCNC(=O)OCC#CI [3-iodo-2-propynyl butylcarbamate (IPBC)],growth yield,40 h,81.33 ± 0.64%
same,growth yield,72 h,87.5 ± 1.1%
COc1cccc2c1C(=O)c1c(O)c3c(c(O)c1C2=O)C[C@@](O)(C(C)=O)C[C@@H]3O[C@H]1C[C@H](N)[C@H](O)[C@H](C)O1 [Daunorubicin hydrochloride] + CCCCNC(=O)OCC#CI [3-iodo-2-propynyl butylcarbamate (IPBC)],growth yield,40 h,9.21 ± 1.6%
same,growth yield,72 h,44.7 ± 1.3%
Nc1nc(=O)[nH]cc1F [Flucytosine] + CCCCNC(=O)OCC#CI [3-iodo-2-propynyl butylcarbamate (IPBC)],growth yield,40 h,88.5 ± 2.1%
same,growth yield,72 h,90.4 ± 0.63%
C1CCC(C(CC2CCCCN2)C2CCCCC2)CC1 (stereo not drawn) [Perhexiline maleate] + CCCCNC(=O)OCC#CI [3-iodo-2-propynyl butylcarbamate (IPBC)],growth yield,40 h,40.981 ± 7.1e-15%
same,growth yield,72 h,85.27 ± 0.32%
Cc1ccc(C(=O)c2ccc(CC(=O)O)n2C)cc1 [Tolmetin sodium salt dihydrate] + CCCCNC(=O)OCC#CI [3-iodo-2-propynyl butylcarbamate (IPBC)],growth yield,40 h,77.8 ± 4.8%
same,growth yield,72 h,83.9 ± 2.3%
COc1cccc2c1C(=O)c1c(O)c3c(c(O)c1C2=O)C[C@@](O)(C(=O)CO)C[C@@H]3O[C@H]1C[C@H](N)[C@H](O)[C@H](C)O1 [Doxorubicin hydrochloride] + CCCCNC(=O)OCC#CI [3-iodo-2-propynyl butylcarbamate (IPBC)],growth yield,40 h,8.1 ± 1.1%
same,growth yield,72 h,34.8 ± 20%
CN1CCC(=C2c3ccccc3Sc3ccccc32)CC1 [Pimethixene maleate] + CCCCNC(=O)OCC#CI [3-iodo-2-propynyl butylcarbamate (IPBC)],growth yield,40 h,56.1 ± 1.4%
same,growth yield,72 h,88 ± 2%
Cc1cccc(C)c1NC(=O)C1CCCCN1C (stereo not drawn) [Mepivacaine hydrochloride] + CCCCNC(=O)OCC#CI [3-iodo-2-propynyl butylcarbamate (IPBC)],growth yield,40 h,91.3 ± 3.3%
same,growth yield,72 h,96.3 ± 4%
CC(C(=O)O)c1ccc(N2Cc3ccccc3C2=O)cc1 (stereo not drawn) [Indoprofen] + CCCCNC(=O)OCC#CI [3-iodo-2-propynyl butylcarbamate (IPBC)],growth yield,40 h,88.8 ± 11%
same,growth yield,72 h,91.2 ± 7.3%
CC1(C)O[C@@H]2[C@@H](CO[C@@]3(COS(N)(=O)=O)OC(C)(C)O[C@@H]23)O1 [Topiramate] + CCCCNC(=O)OCC#CI [3-iodo-2-propynyl butylcarbamate (IPBC)],growth yield,40 h,89 ± 5.1%
same,growth yield,72 h,93.1 ± 5.9%
Cc1ccc(/C(=C\CN2CCCC2)c2ccccn2)cc1 [Triprolidine hydrochloride] + CCCCNC(=O)OCC#CI [3-iodo-2-propynyl butylcarbamate (IPBC)],growth yield,40 h,96.1 ± 6.5%
same,growth yield,72 h,100 ± 1.6%
CCN(CC)C(C)C(=O)c1ccccc1 (stereo not drawn) [Amfepramone hydrochloride] + CCCCNC(=O)OCC#CI [3-iodo-2-propynyl butylcarbamate (IPBC)],growth yield,40 h,102 ± 15%
same,growth yield,72 h,102 ± 9.3%
CN1CCN2c3ccccc3Cc3ccccc3C2C1 (stereo not drawn) [Mianserine hydrochloride] + CCCCNC(=O)OCC#CI [3-iodo-2-propynyl butylcarbamate (IPBC)],growth yield,40 h,82.6 ± 1.3%
same,growth yield,72 h,94.1 ± 1.8%
Cc1noc(NS(=O)(=O)c2ccc(N)cc2)c1C [Sulfisoxazole] + CCCCNC(=O)OCC#CI [3-iodo-2-propynyl butylcarbamate (IPBC)],growth yield,40 h,77.7 ± 2.7%
same,growth yield,72 h,91.1 ± 1.4%
O=c1[nH]c(=O)n([C@H]2C[C@H](O)[C@@H](CO)O2)cc1I [Idoxuridine] + CCCCNC(=O)OCC#CI [3-iodo-2-propynyl butylcarbamate (IPBC)],growth yield,40 h,87.8 ± 2.1%
same,growth yield,72 h,89.04 ± 0.52%
Nc1nc2ccc(OC(F)(F)F)cc2s1 [Riluzole hydrochloride] + CCCCNC(=O)OCC#CI [3-iodo-2-propynyl butylcarbamate (IPBC)],growth yield,40 h,27.3 ± 2.2%
same,growth yield,72 h,49.3 ± 1.9%
COc1cccc2c1C(=O)c1c(O)c3c(c(O)c1C2=O)C[C@@](O)(C(=O)CO)C[C@@H]3O[C@H]1C[C@H](N)[C@@H](O)[C@H](C)O1 [Epirubicin hydrochloride] + CCCCNC(=O)OCC#CI [3-iodo-2-propynyl butylcarbamate (IPBC)],growth yield,40 h,42.7 ± 0.48%
same,growth yield,72 h,95.33 ± 0.32%
CC(=O)NS(=O)(=O)c1ccc(N)cc1 [Sulfacetamide sodic hydrate] + CCCCNC(=O)OCC#CI [3-iodo-2-propynyl butylcarbamate (IPBC)],growth yield,40 h,91.5 ± 1.3%
same,growth yield,72 h,93.7 ± 0.94%
C[C@]12CC[C@H](O)C[C@H]1CC[C@@H]1[C@@H]2CC[C@]2(C)[C@@H](C3=CC(=O)OC3)CC[C@]12O [Digitoxigenin] + CCCCNC(=O)OCC#CI [3-iodo-2-propynyl butylcarbamate (IPBC)],growth yield,40 h,79.58 ± 0.48%
same,growth yield,72 h,87.36 ± 0.52%
CCCCC[C@H](O)/C=C/[C@@H]1[C@@H](C/C=C\CCCC(=O)O)[C@@H](O)C[C@H]1O [Dinoprost trometamol] + CCCCNC(=O)OCC#CI [3-iodo-2-propynyl butylcarbamate (IPBC)],growth yield,40 h,83.1 ± 1.1%
same,growth yield,72 h,94.08 ± 0.52%
CC(C)OC(=O)C(C)(C)Oc1ccc(C(=O)c2ccc(Cl)cc2)cc1 [Fenofibrate] + CCCCNC(=O)OCC#CI [3-iodo-2-propynyl butylcarbamate (IPBC)],growth yield,40 h,65.4 ± 1.3%
same,growth yield,72 h,76.3 ± 1.9%
CCCCC1(COC(=O)CCC(=O)O)C(=O)N(c2ccccc2)N(c2ccccc2)C1=O [Suxibuzone] + CCCCNC(=O)OCC#CI [3-iodo-2-propynyl butylcarbamate (IPBC)],growth yield,40 h,89.4 ± 2.7%
same,growth yield,72 h,92.71 ± 0.84%
Cc1cc(NS(=O)(=O)c2ccc(N)cc2)no1 [Sulfamethoxazole] + CCCCNC(=O)OCC#CI [3-iodo-2-propynyl butylcarbamate (IPBC)],growth yield,40 h,45.6 ± 1.1%
same,growth yield,72 h,80 ± 1.6%
CC(C)(Oc1ccc(C2CC2(Cl)Cl)cc1)C(=O)O (stereo not drawn) [Ciprofibrate] + CCCCNC(=O)OCC#CI [3-iodo-2-propynyl butylcarbamate (IPBC)],growth yield,40 h,78.9 ± 3.6%
same,growth yield,72 h,82.2 ± 1.7%
CSc1ccc2c(c1)C(N1CCN(C)CC1)Cc1ccccc1S2 (stereo not drawn) [Methiothepin maleate] + CCCCNC(=O)OCC#CI [3-iodo-2-propynyl butylcarbamate (IPBC)],growth yield,40 h,2.06 ± 0.16%
same,growth yield,72 h,1.78 ± 0.1%
CC1CS(=O)(=O)CCN1/N=C/c1ccc([N+](=O)[O-])o1 (stereo not drawn) [Nifurtimox] + CCCCNC(=O)OCC#CI [3-iodo-2-propynyl butylcarbamate (IPBC)],growth yield,40 h,91.5 ± 12%
same,growth yield,72 h,91.9 ± 6.9%
O=c1[nH]cc(F)c(=O)[nH]1 [5-fluorouracil] + CCCCNC(=O)OCC#CI [3-iodo-2-propynyl butylcarbamate (IPBC)],growth yield,40 h,36.9%
same,growth yield,72 h,58.1 ± 1.3%
NC(=O)NC1NC(=O)NC1=O (stereo not drawn) [Allantoin] + CCCCNC(=O)OCC#CI [3-iodo-2-propynyl butylcarbamate (IPBC)],growth yield,40 h,83.71 ± 0.48%
same,growth yield,72 h,89.2 ± 2.2%
CC(=O)[C@@]1(O)CC[C@H]2[C@@H]3C[C@H](C)C4=CC(=O)C=C[C@]4(C)[C@@]3(F)[C@@H](O)C[C@@]21C [Fluorometholone] + CCCCNC(=O)OCC#CI [3-iodo-2-propynyl butylcarbamate (IPBC)],growth yield,40 h,91.3 ± 9.1%
same,growth yield,72 h,88.7 ± 5%
CN1C(C(=O)Nc2ccccn2)=C(O)c2sccc2S1(=O)=O [Tenoxicam] + CCCCNC(=O)OCC#CI [3-iodo-2-propynyl butylcarbamate (IPBC)],growth yield,40 h,83.1 ± 2.1%
same,growth yield,72 h,94.08 ± 0.1%
CO[C@@H]1[C@@H](O[C@@H]2O[C@H](C)[C@@H](O[C@H]3C[C@@](C)(O)[C@@H](OC(=O)CC(C)C)[C@H](C)O3)[C@H](N(C)C)[C@H]2O)[C@@H](CC=O)C[C@@H](C)[C@@H](O)/C=C/C=C/C[C@@H](C)OC(=O)C[C@H]1OC(C)=O [Josamycin] + CCCCNC(=O)OCC#CI [3-iodo-2-propynyl butylcarbamate (IPBC)],growth yield,40 h,100 ± 4.5%
same,growth yield,72 h,103 ± 3.5%
O=c1[nH]c(=O)n([C@H]2C[C@H](O)[C@@H](CO)O2)cc1F [Floxuridine] + CCCCNC(=O)OCC#CI [3-iodo-2-propynyl butylcarbamate (IPBC)],growth yield,40 h,4.45%
same,growth yield,72 h,19.1 ± 2.3%
O=C(NCCNCC(O)COc1ccc(O)cc1)N1CCOCC1 (stereo not drawn) [Xamoterol hemifumarate] + CCCCNC(=O)OCC#CI [3-iodo-2-propynyl butylcarbamate (IPBC)],growth yield,40 h,92.4 ± 1.6%
same,growth yield,72 h,94.39 ± 0.63%
C[C@H](CS)C(=O)N1CCC[C@H]1C(=O)O [Captopril] + CCCCNC(=O)OCC#CI [3-iodo-2-propynyl butylcarbamate (IPBC)],growth yield,40 h,90.1 ± 1.1%
same,growth yield,72 h,90.1 ± 1.1%
CCOc1ccc2nc(S(N)(=O)=O)sc2c1 [Ethoxzolamide] + CCCCNC(=O)OCC#CI [3-iodo-2-propynyl butylcarbamate (IPBC)],growth yield,40 h,90.2%
same,growth yield,72 h,92.2 ± 3.9%
O=c1[nH]c(=O)n([C@H]2C[C@H](O)[C@@H](CO)O2)cc1C(F)(F)F [Trifluridine] + CCCCNC(=O)OCC#CI [3-iodo-2-propynyl butylcarbamate (IPBC)],growth yield,40 h,90.4 ± 6.2%
same,growth yield,72 h,92.7 ± 4%
O=C1C(CC[S+]([O-])c2ccccc2)C(=O)N(c2ccccc2)N1c1ccccc1 (stereo not drawn) [Sulfinpyrazone] + CCCCNC(=O)OCC#CI [3-iodo-2-propynyl butylcarbamate (IPBC)],growth yield,40 h,106 ± 9.2%
same,growth yield,72 h,105 ± 2.4%
Cc1cc(C)nc(NS(=O)(=O)c2ccc(N)cc2)n1 [Sulfamethazine sodium salt] + CCCCNC(=O)OCC#CI [3-iodo-2-propynyl butylcarbamate (IPBC)],growth yield,40 h,100 ± 14%
same,growth yield,72 h,98.5 ± 9.1%
Nc1cc(C(Cl)=C(Cl)Cl)c(S(N)(=O)=O)cc1S(N)(=O)=O [Clorsulon] + CCCCNC(=O)OCC#CI [3-iodo-2-propynyl butylcarbamate (IPBC)],growth yield,40 h,86.4 ± 2.2%
same,growth yield,72 h,90.8 ± 3.1%
